# The campaign covered roughly 6,200 compounds. About 2,900 (47%) were called active. No stated cut-off is given here; in the data, active means inhibition above about 50%; inactive means the rest. So high a share suggests a set chosen from earlier hits. The list shows a part of the results.
# Test: Mycobacterium tuberculosis growth inhibition, primary screen (AID 1259343)
# Settings: inhibition: at 10 µM, active compounds read high; outcome: 10 uM
row,SMILES,inhibition
1,FC(F)(F)c1nnc(N2CCN(c3ccc(Cl)cc3)CC2)s1,18.9% (inactive)
2,Clc1ccc(CCCc2nc3ccc(Cl)cc3[nH]2)c(Cl)c1,99.6% (active)
3,Cc1ccc(-n2nnc(C(=O)OCc3ccccc3C)c2C)cc1,93.8% (active)
4,COc1cc(C=C2SC(=S)NC2=O)cc(Br)c1O,90% (active)
5,CCCc1nc(C(=O)N2C[C@H]3CC=CC[C@H]3C2)cs1,58.6% (active)
6,Cc1cccc(-c2ccc(NC(=O)C3CCN(C(=O)c4cnsn4)CC3)cc2)c1,91.7% (active)
7,c1ccc(CCCc2nc(-c3ccccn3)no2)cc1,30.6% (inactive)
8,CSc1ccc(NC(=O)CC2(C(=O)O)CCCC2)cc1,85.9% (active)
9,O=C(CC1CC2CCC1C2)N1CCN(c2ccccc2O)CC1 (stereo unspecified),85.9% (active)
10,COC(=O)c1sccc1NS(=O)(=O)c1cc(Cl)cc(Cl)c1,7.22% (inactive)
11,FC(F)(F)c1cc(NCC2CC2)c2ccccc2n1,8.13% (inactive)
12,O=[N+]([O-])c1ccc(Cl)c(S(=O)(=O)Oc2cccc3ccccc23)c1,20.7% (inactive)
13,Nc1ccc2scnc2c1,94.5% (active)
14,CC1=CC(=NN=c2sc3ccccc3n2C)CC(C)(C)C1,95% (active)
15,O=c1c2ccccc2oc2nc(C3CCCCC3)n(Cc3ccccc3)c(=O)c12,-13.4% (inactive)
16,COc1ccc(N=C(Nc2ccc(OC)cc2)SC)cc1,74.3% (active)
17,CCC1(C)Oc2ccccc2C2CC(c3ccccc3)=NN21 (stereo unspecified),-17% (inactive)
18,NC(Cc1ccc(C(F)(F)F)cc1)c1csc(Nc2ncccn2)n1 (stereo unspecified),29.2% (inactive)
19,Cc1c(Cl)ccc2sc(N3CCNCC3)nc12,90.2% (active)
20,COc1c(Cl)cc(NC(=O)C2CC(=O)N(C)C2)cc1Cl (stereo unspecified),43.6% (inactive)
21,Cc1cc(NC(=O)c2ccccc2C)n(-c2nc(C)c(C)c(=O)[nH]2)n1,-21.7% (inactive)
22,O=C(Nc1ccc(OCc2ccco2)c(Cl)c1)N1CCOCC1,79% (active)
23,C=C(Br)Cn1c(C=Cc2ccccc2)nc2ccccc21,89.4% (active)
24,CC(C(N)=O)N1CCC(c2nc3cc(Cl)ccc3s2)CC1 (stereo unspecified),38% (inactive)

row,SMILES,inhibition
1,CCOc1ccc(C=C2N=C(C(C)(C)C)OC2=O)cc1OC,23.4% (inactive)
2,C(=NNc1ccccc1)c1cnn(-c2ccccc2)c1,94.4% (active)
3,Cc1ccccc1OCC(=O)N1CCN(c2ncnc3c2nnn3-c2cccc(F)c2)CC1,67.9% (active)
4,COc1ccc(C2C(C(=O)c3ccccc3)C(O)(C(F)(F)F)N(C)C(=O)N2C)cc1 (stereo unspecified),-22.5% (inactive)
5,Cc1ccc(CN2CCC(C(=O)Nc3ccc(Oc4cccnc4)cc3)CC2)o1,61.8% (active)
6,CC(=NNc1ncnc2sc3c(c12)CCC3)c1cc2ccccc2o1,24.7% (inactive)
7,COCCN(C)C(=O)c1cc(COc2cc(C)c(Cl)c(C)c2)on1,inactive
8,CC(C)(C)C(=O)NC(=S)NCc1ccccc1,87% (active)
9,COc1ccc(NC(=O)c2ccc(=O)n(C)c2)cc1Br,2.47% (inactive)
10,COC(=O)c1cccc(S(=O)(=O)N(C)Cc2ccc(C)cc2C)c1,82.9% (active)
11,Cc1cc(C)c(S(=O)(=O)Nc2nc(C(F)(F)F)cs2)c(C)c1,78.7% (active)
12,O=[N+]([O-])c1ccc(Cl)c(S(=O)(=O)Nc2ccc(F)cc2Cl)c1,78.2% (active)
13,CC[n+]1c(C)csc1Nc1ccc(N=Nc2ccccc2)cc1,-14.7% (inactive)
14,CS(=O)(=O)Nc1ccc([N+](=O)[O-])cc1Oc1ccccc1,24.9% (inactive)
15,CC(C)C(=O)Nc1ccc(Sc2nncs2)cc1,89.1% (active)
16,OCC1(Cc2ccccc2)CCN(Cc2cc3ccccc3s2)CC1,30.1% (inactive)
17,O=C(NCCc1ccccc1)c1ccc(OC2CCN(C(=O)C3CC34CCC4)CC2)cc1 (stereo unspecified),19.3% (inactive)
18,O=[N+]([O-])c1ccc(C=NNc2ccc(Cl)c(Cl)c2)o1,93.2% (active)
19,Oc1ccc(-c2csc(Cc3ccccc3)n2)cc1O,30.3% (inactive)
20,O=C(NC(=S)Nc1cc(Cl)c(Cl)cc1Cl)C1CC1,82.6% (active)
21,OC(CN1CCCC1)Cn1c2ccc(Cl)cc2c2cc(Cl)ccc21 (stereo unspecified),-9.02% (inactive)
22,Cn1nnc2c(Nc3ccc(Oc4ccccc4)cc3)ncnc21,53.9% (active)
23,Cc1cccc(N2CCN(c3ccc4nnc(C5CC5)n4n3)CC2)c1C,85.7% (active)
24,O=C(Nc1ccn(-c2ccccc2)n1)C1CCCC1,21.5% (inactive)

row,SMILES,inhibition
1,O=C1[C@H]2C(c3ccccc3)=NN(c3ccccc3)[C@H]2C(=O)N1c1ccccc1,73% (active)
2,Cc1cc(NC(=O)C(C)C)n(-c2nc(C)c(C)c(=O)[nH]2)n1,-18.6% (inactive)
3,Nc1nc(-c2ccc3c(c2)OCO3)cs1,-28.1% (inactive)
4,O=c1oc2c(-c3ccc(Br)cc3)cc(O)cc2s1,48.6% (inactive)
5,O=C1CSC(=NN=C2NC(=O)C(CC(=O)Nc3ccc(Br)cc3)S2)N1 (stereo unspecified),18.9% (inactive)
6,Cc1cc(=O)[nH]c(-n2nc(C)cc2NC(=O)c2ccccc2)n1,101% (active)
7,CN1CCN(CC(O)COc2ccc(C34CC5CC(CC(C5)C3)C4)cc2)CC1 (stereo unspecified),101% (active)
8,CC(C)Nc1nc(-c2ccc(Br)s2)cs1,17.8% (inactive)
9,COc1cc(NC(=O)C2(c3ccccc3)CC2)c(OC)cc1Cl,16.5% (inactive)
10,CC(NC(=O)c1cncc(Br)c1)c1ccc(Cl)cc1 (stereo unspecified),86.8% (active)
11,Cc1ccc(Oc2ccc(NC(C)C(=O)NC(C)C)cc2)cc1 (stereo unspecified),30.7% (inactive)
12,O=C(Nc1ccsc1C(=O)O)c1ccc(Br)cc1,82.5% (active)
13,CNC(=O)c1cc(Oc2ccc(NC(=O)Nc3ccc(Cl)c(C(F)(F)F)c3)c(F)c2)ccn1,34.8% (inactive)
14,CCCc1cnc(-c2cnc3ccccc3c2)nc1,15.5% (inactive)
15,O=C(Cn1ncc(Cl)c(Cl)c1=O)Nc1ccc2ccccc2c1,11% (inactive)
16,COc1cccc(OCCCCOc2ccc3ccccc3c2)c1,78.5% (active)
17,c1ccc(-c2noc(CN3CCCC(c4ccccc4)C3)n2)cc1 (stereo unspecified),inactive
18,COc1ccc(C(CC(=O)c2cccs2)Sc2ccccc2NC(C)=O)cc1 (stereo unspecified),53.2% (active)
19,O=C(CC(O)(c1ccccc1)C(F)(F)F)N1CCN(Cc2ccc(Cl)cc2)CC1 (stereo unspecified),53.2% (active)
20,CC(=O)Nc1ccc(OCc2nnsc2Cl)cc1,85.4% (active)
21,CC1Oc2ccccc2OC1C(=O)NCCOc1ccc2ccccc2c1 (stereo unspecified),29.2% (inactive)
22,O=c1[nH]c2ccc(S(=O)(=O)Nc3ccc(Cl)cc3Cl)cc2s1,19% (inactive)
23,COc1ccc2cc(C(=O)C3CCCN(Cc4cccc(C)n4)C3)ccc2c1 (stereo unspecified),42.4% (inactive)
24,Cc1cc(NC(=O)c2ccccc2C)n(-c2nc3c(c(=O)[nH]2)CCC3)n1,100% (active)

row,SMILES,inhibition
1,Cc1cc(NC(=O)c2ccccc2)n(-c2nc(C)c(C)c(=O)[nH]2)n1,-21.2% (inactive)
2,CC(C)=CCCC(C)[C@@H]1CC[C@]2(C)C3=C(CC[C@@]12C)C1(C)CC[C@H](O)C(C)(C)C1CC3 (stereo partly specified),49.1% (inactive)
3,Cn1c2c(c3cc(-c4cccc5c4CCNC5)ccc31)CCCC2=O,10.9% (inactive)
4,CN(Cc1csc(-c2cccs2)n1)c1ccc(-c2nccn2C)nn1,68.3% (active)
5,O=c1[nH]c(CN2CCN(c3ccccc3F)CC2)nc2ccsc12,13.7% (inactive)
6,COc1cccc(-c2ccccc2NC(=O)C2CCN(Cc3ccc(OC)c(C)c3)CC2)c1,92% (active)
7,O=C1CCCN1CCC1CCN(Cc2nc(-c3ccc(Cl)cc3)no2)CC1,74% (active)
8,N#Cc1c(SCc2ccccc2)n[nH]c1-c1cccs1,37.8% (inactive)
9,O=C1CCCCC1Sc1nn(-c2ccc(F)cc2)c(=S)s1 (stereo unspecified),70.1% (active)
10,COC(=O)c1ccc(F)c(NS(=O)(=O)c2ccc(Cl)c(C(F)(F)F)c2)c1,41.9% (inactive)
11,COc1ccc(Cl)cc1C(=O)Nc1cc(C)nn1-c1nc2c(c(=O)[nH]1)CCC2,95.5% (active)
12,C/C(=C\c1cc(Cl)ccc1O)CN1CCN(c2ncc(F)cn2)CC1,37.7% (inactive)
13,CCc1c(C)nc(-n2nc(C)cc2NC(=O)C23CC4CC(CC(C4)C2)C3)[nH]c1=O,-26.4% (inactive)
14,COc1ccc(OCc2nc(CSCc3ccc(F)cc3)cs2)cc1,50.8% (active)
15,CCNC(=O)c1cc(Oc2ccc(C)cc2Br)ccn1,89.2% (active)
16,CCOc1cccc(-c2cccc(-n3cnnc3)c2)c1,66% (active)
17,N#Cc1nc(-c2ccc(COc3ccc(Cl)cc3)o2)oc1NCC1CCCO1 (stereo unspecified),46.9% (inactive)
18,COc1ccc(C2CC(=O)C3=C(C2)NC(C)=C(C#N)C3c2ccc(Cl)c(Cl)c2)cc1 (stereo unspecified),-9.69% (inactive)
19,CC(C)(C)c1ccc2c(c1)OCC(C(=O)Nc1nc(-c3ccncc3)cs1)O2 (stereo unspecified),84.6% (active)
20,N#CCSc1nnnn1-c1ccc(O)cc1,-12.8% (inactive)
21,CSc1nc(N)nc(SCc2ccc(F)cc2)c1C#N,53.4% (active)
22,COC(=O)C(C)Sc1nc2sc3c(c2c(=O)n1Cc1ccccc1)CCC3 (stereo unspecified),83.9% (active)
23,COc1ccc(NC(=O)c2sc(=O)n(CCOc3ccc(F)cc3)c2C)cc1OC,27.4% (inactive)
24,CC(=O)c1ccc(OC(=O)COc2ccc(Oc3ccc(C)cc3)cc2)cc1,88.7% (active)

# Source: PubChem BioAssay AID1259343 (VanderVen Lab, College of Veterinary Medicine, Cornell …, 2017)
